Experiment [1] concerns DLD1. In words: cell viability (CellTiter-Glo) relative to plate median (fraction of plate median); higher = more viable cells. Particulars: 5 µM; treatment time 24 h; reporter: 7TFP. A digest of the protocol:
(§1)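 On parallel plates, a Tecan F500 reader recorded either firefly luciferase or CellTiterGlo luminescence. The plates held colorectal cancer cells stably transduced with lentiviral TCF/Wnt firefly luciferase reporters (7TFP or TCF4/Wnt), seeded in 384-well format and treated 24 h later with library compounds at a final 5 µM for 24 h. Per-well signals were normalised to the plate median (webcellHTS2, additive, no log transformation), and two independent replicates were averaged.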
For orientation: Cellular ATP, detected with luciferase, serves as a proxy for viable cell number.

The test system of a further experiment is HCT116. Described as above. The conditions noted are these: 5 µM; treatment time 24 h; reporter: TCF4/Wnt. The essentials: as §1
In experiment [2] the test system is SW480. The experiment is described as above. The conditions noted are these: 5 µM; treatment time 24 h; reporter: 7TFP. A digest of the protocol:
as §1

For experiment [3], the system named is DLD1. In words: TCF/Wnt firefly luciferase reporter signal relative to plate median (fraction of plate median); higher = higher Wnt reporter signal. The conditions noted are these: 5 µM; treatment time 24 h; reporter: 7TFP. A digest of the protocol:
as §1

Experiment [4] has as its system SW480. The description is as above. Particulars: 5 µM; treatment time 24 h; reporter: 7TFP. A digest of the protocol: as §1

± gives the standard deviation of the averaged measurements.

As to `O=C(O)c1cc(=O)c2ccccc2o1`, the cell viability in the experiment on DLD1 [1] was 0.859 ± 0.082; in the experiment with HCT116, 0.961 ± 0.11; in the experiment with SW480 [2] it was 0.987 ± 0.014. Besides, the figures for the “TCF/Wnt firefly luciferase reporter signal” value in the experiment on DLD1 [3] and in the experiment on SW480 [4] were 0.909 ± 0.12 and 0.993 ± 0.011, respectively.
For `CC(=O)Oc1ccc(C(c2ccc(OC(C)=O)cc2)c2ccccn2)cc1` the same measures were 0.806 ± 0.057, 0.931 ± 0.15, 1.1 ± 0.092, 0.65 ± 0.098 and 1.03 ± 0.085.
On to `Nc1ccn([C@@H]2O[C@H](CO)[C@@H](O)[C@@H]2O)c(=O)n1`, for which the cell viability with DLD1 [1] was found to be 0.987 ± 0.018; in the experiment on HCT116 it was 0.849 ± 0.092; with SW480 [2] it was 1.1 ± 0.064. Also, the “TCF/Wnt firefly luciferase reporter signal” value came to 1.08 ± 0.11 in the experiment on DLD1 [3] and 0.968 ± 0.14 in the experiment with SW480 [4].
Taken in the same sequence, the figures for `CC1=C(CCC(=O)O)c2cc3nc(cc4[nH]c(cc5[nH]c(cc1n2)c(C)c5C(C)O)c(C)c4C(C)O)C(C)=C3CCC(=O)O` (stereo not given) were 1.01 ± 0.015, 0.909 ± 0.11, 0.964 ± 0.0099, 1.01 ± 0.13 and 1.02 ± 0.16.
`COc1ccc2[nH]c([S+]([O-])Cc3ncc(C)c(OC)c3C)nc2c1` (stereo not given): the values for the cell viability in the experiment with DLD1 [1], with HCT116 and with SW480 [2] were 0.971 ± 0.084, 1.01 ± 0.048 and 0.978 ± 0.06, respectively. Besides, the “TCF/Wnt firefly luciferase reporter signal” value is 1.09 ± 0.05 in the experiment with DLD1 [3] and 1.06 ± 0.11 in the experiment on SW480 [4].
For the compound `CCCCC1=NC2(CCCC2)C(=O)N1Cc1ccc(-c2ccccc2-c2nnn[nH]2)cc1`, the cell viability in the experiment with DLD1 [1] is 0.897 ± 0.099; in the experiment with HCT116 it was 0.939 ± 0.016; with SW480 [2], 1 ± 0.083. Also, the “TCF/Wnt firefly luciferase reporter signal” value stood at 1.01 ± 0.048 in the experiment with DLD1 [3] and 0.811 ± 0.22 with SW480 [4].
For `Nc1ccc(/N=N/c2ccccc2)c(N)n1`, the cell viability came to 1.1 ± 0.2 with DLD1 [1], 1.07 ± 0.035 in the experiment with HCT116 and 1.1 ± 0.035 in the experiment on SW480 [2]. The “TCF/Wnt firefly luciferase reporter signal” value with DLD1 [3] is 1.285 ± 0.0071; with SW480 [4], 1.3 ± 0.028.
With `O=C(O)c1cc(=O)c2cccc(O)c2[nH]1`, the figures for the cell viability with DLD1 [1], with HCT116 and in the experiment on SW480 [2] were 0.932 ± 0.077, 1.07 ± 0.1 and 0.946 ± 0.016, respectively. For the same compound, the “TCF/Wnt firefly luciferase reporter signal” value in the experiment on DLD1 [3] was 1.19 ± 0.014; in the experiment on SW480 [4], 1.15 ± 0.021.
For `COc1ccc2cc(CCC(C)=O)ccc2c1` the same measures were 0.968 ± 0.074, 0.905 ± 0.09, 0.925 ± 0.0085, 1.24 ± 0.27 and 1.25 ± 0.035.
`CC(=O)NCCc1ccc(O)cc1` [N-Acetyl-tyramine]: the cell viability with DLD1 [1] was 0.951 ± 0.017; in the experiment with HCT116 it was 0.985 ± 0.092; in the experiment with SW480 [2], 0.991 ± 0.0071. Besides, the “TCF/Wnt firefly luciferase reporter signal” value in the experiment on DLD1 [3] is 1.13 ± 0.042; in the experiment on SW480 [4], 1.05 ± 0.035.
For the compound `COc1ccc2cc([C@H](C)C(=O)O)ccc2c1`, the cell viability with DLD1 [1] worked out at 1.02 ± 0.039; in the experiment on HCT116 it was 0.981 ± 0.083; with SW480 [2] it was 1.045 ± 0.0071. In addition, the “TCF/Wnt firefly luciferase reporter signal” value was found to be 0.969 ± 0.13 with DLD1 [3] and 0.941 ± 0.065 in the experiment with SW480 [4].
For `CC(COc1ccccc1)N(CCCl)Cc1ccccc1` (stereo not given) the same measures were 1 ± 0.057, 1.05 ± 0.028, 0.978 ± 0.025, 1.05 ± 0.21 and 1.03 ± 0.014.
Taken in the same sequence, the figures for `O=C(O)c1cc(O)c2c(c1)[C@H]([C@H]1c3cc(C(=O)O)cc(O)c3C(=O)c3c(O[C@@H]4O[C@H](CO)[C@@H](O)[C@H](O)[C@H]4O)cccc31)c1cccc(O[C@@H]3O[C@H](CO)[C@@H](O)[C@H](O)[C@H]3O)c1C2=O` were 0.943 ± 0.028, 0.967 ± 0.12, 1.01 ± 0.018, 1.08 ± 0.19 and 1.01 ± 0.071.
For `CO[C@@]1(NC(=O)C(C(=O)O)c2ccc(O)cc2)C(=O)N2C(C(=O)O)=C(CSc3nnnn3C)CO[C@@H]21` (stereo not given in full) the same measures were 1.06, 1.02 ± 0.021, 1.07, 0.962 ± 0.097 and 1.06 ± 0.035.
For the compound `C[N+](C)(C)CCOP(=O)(O)OP(=O)([O-])OC[C@H]1O[C@@H](n2ccc(N)nc2=O)[C@H](O)[C@@H]1O`, the cell viability in the experiment on DLD1 [1] was found to be 0.923 ± 0.1; with HCT116, 0.942 ± 0.016; with SW480 [2], 1.01 ± 0.017. The results for the “TCF/Wnt firefly luciferase reporter signal” value in the experiment with DLD1 [3] and in the experiment on SW480 [4] were 1.01 ± 0.096 and 1.04 ± 0.028, respectively.

These data come from the supplement of paper PMC6522484.
